According to PubChem BioAssay AID1159580 (chemical genetic matrix, 2015):
“And” between values parts separate entries of the source, which are not always exact repeats. Identical values can stand only once. Among all 5,500 compounds or so, about 2,000 (36%) were called active. Not shown: some 18% with an inconclusive outcome. Cut-off read from the data, not from the text of the source: active = normalized growth mostly below about 0.91 (no sharp cut-off); inconclusive = no clear call, values can overlap the other calls; inactive = mostly above about 0.92. Some of the results follow.

Assay: chemical genetic growth profiling, strain panel (AID 1159580);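 note: tested at 20 µM; growth read once vehicle control cultures reached saturation at 30 °C; 1 = growth at the plate median or of vehicle wells; lower values mean less growth of the strain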
Settings: S. cerevisiae deletion strains, growth OD

Measured: normalized growth

CN1CCOC(c2ccccc2)c2ccccc2C1 (configuration not stated)
inactive: locus YAL013W, strain DEP1, hits give low values 1.01 | locus YAL021C, strain ccr4, hits give low values 0.949 | locus YAL026C, strain drs2, hits give low values 0.969 | locus YAL030W, strain snc1, hits give low values 0.976 | locus YBL061C, strain skt5, hits give low values 0.979 | locus YBR009C, strain hhf1, hits give low values 0.984 | locus YBR021W, strain FUR4, hits give low values 1.07 | locus YBR023C, strain chs3, hits give low values 0.974 | locus YBR171W, strain sec66, hits give low values 0.976 | locus YBR229C, strain ROT2, hits give low values 1 | locus YBR231C, strain swc5, hits give low values 0.977 | locus YBR279W, strain paf1, hits give low values 0.975 | locus YCL011C, strain gbp2, hits give low values 0.966 | locus YCL016C, strain dcc1, hits give low values 1 | locus YCL029C, strain bik1, hits give low values 1.04 | locus YCL061C, strain MRC1, hits give low values 0.979 | locus YCL069W, strain vba3, hits give low values 0.984 | locus YCR088W, strain abp1, hits give low values 0.973 | locus YDL005C, strain med2, hits give low values 0.979 | locus YDL035C, strain GPR1, hits give low values 1 | locus YDL040C, strain nat1, hits give low values 0.967 | locus YDL074C, strain BRE1, hits give low values 1.05 | locus YDL101C, strain DUN1, hits give low values 1.02 | locus YDL134C, strain PPH21, hits give low values 1 | locus YDL185W, strain tfp1, hits give low values 1.02 | locus YDL192W, strain arf1, hits give low values 1.02 | locus YDR001C, strain nth1, hits give low values 0.974 | locus YDR069C, strain doa4, hits give low values 0.91 | locus YDR101C, strain arx1, hits give low values 1.01 | locus YDR137W, strain rgp1, hits give low values 0.988 | locus YDR150W, strain NUM1, hits give low values 0.992 | locus YDR159W, strain sac3, hits give low values 0.916 | locus YDR162C, strain NBP2, hits give low values 1.01 | locus YDR195W, strain ref2 0.941 | locus YDR297W, strain sur2, hits give low values 0.985 | locus YDR318W, strain mcm21, hits give low values 1.03 | locus YDR334W, strain swr1, hits give low values 0.917 | locus YDR335W, strain msn5, hits give low values 0.995 | locus YDR388W, hits give low values 1.02 | locus YDR392W, strain spt3, hits give low values 0.987 | locus YDR502C, strain sam2, hits give low values 1.01 | locus YEL003W, strain gim4, hits give low values 0.989 | locus YEL037C, strain rad23, hits give low values 0.985 | locus YEL061C, strain CIN8 (second series), hits give low values 0.971 | locus YEL061C, strain CIN8, hits give low values 1 | locus YER015W, strain faa2, hits give low values 0.992 | locus YER016W, strain bim1, hits give low values 0.975 | locus YER110C, hits give low values 1.02 | locus YER111C, strain swi4, hits give low values 0.971 | locus YER155C, strain BEM2 (second series), hits give low values 1.01 | locus YER155C, strain BEM2, hits give low values 1.01 | locus YER167W, strain BCK2, hits give low values 1.01 | locus YFR010W, strain ubp6, hits give low values 0.966 | locus YGL078C, strain dbp3, hits give low values 1.02 | locus YGL086W, strain mad1, hits give low values 0.998 | locus YGL167C, strain pmr1, hits give low values 0.981 | locus YGL173C, strain kem1, hits give low values 0.958 | locus YGL227W, strain vid30, hits give low values 0.951 | locus YGL240W, strain doc1, hits give low values 0.977 | locus YGL248W, strain PDE1, hits give low values 1.01 | locus YGL253W, strain hxk2, hits give low values 0.963 | locus YGR078C, strain PAC10, hits give low values 1.02 | locus YGR135W, strain pre9, hits give low values 1.02 | locus YGR229C, strain SMI1, hits give low values 0.987 | locus YGR252W, strain gcn5, hits give low values 0.997 | locus YHR013C, strain ard1, hits give low values 0.992 | locus YHR027C, strain rpn1, hits give low values 0.98 | locus YHR030C, strain SLT2, hits give low values 1 and 0.998 | locus YHR079C, strain IRE1 (second series), hits give low values 1.02 | locus YHR079C, strain IRE1, hits give low values 0.985 | locus YHR094C, strain hxt1, hits give low values 1.01 | locus YHR129C, strain ARP1, hits give low values 1.01 | locus YHR142W, strain chs7, hits give low values 0.963 | locus YHR200W, strain rpn10, hits give low values 1.02 | locus YIL066C, strain RNR3, hits give low values 1.01 | locus YIL073C, strain SPO22, hits give low values 1.06 | locus YIL125W, strain kgd1, hits give low values 1.01 | locus YIR030C, strain dcg1, hits give low values 1.02 | locus YJL092W, strain hpr5, hits give low values 0.986 | locus YJL095W, strain BCK1 (second series), hits give low values 0.975 | locus YJL095W, strain BCK1, hits give low values 1.02 and 0.995 | locus YJL115W, strain asf1, hits give low values 0.949 | locus YJL129C, strain trk1, hits give low values 0.968 | locus YJL134W, strain LCB3, hits give low values 1 | locus YJL154C, strain vps35, hits give low values 0.95 | locus YJL164C, strain tpk1, hits give low values 0.984 | locus YJL166W, strain qcr8, hits give low values 0.968 | locus YJL168C, strain set2, hits give low values 1.02 | locus YJL187C, strain SWE1 (second series), hits give low values 1.02 | locus YJL187C, strain SWE1, hits give low values 0.985 | locus YJR043C, strain POL32, hits give low values 1.03 | locus YJR066W, strain TOR1, hits give low values 0.945
